Where “and” joins values, the source holds several entries; their conditions need not be identical. Equal values may be shown once. Inconclusive results are not listed. Some structures have more than one record in an assay (separate samples or runs), and their calls can disagree. Calls of active or inactive are those of the source.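 The calls were made as follows, unless noted: active = normalized viability below 100% at a tested concentration; inactive = the rest.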
What was measured:
[1] = viability loss in pontine glioma line – cell-based, SU-DIPG-XIII, MIPE4.0, CellTiter-Glo, qHTS, dose response (AID 1347061; cut-off not given, nearly all actives have AC50 up to about 37 µM;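 also: cells exposed to compound for 48 hours before readout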); details: CellTiter-Glo ATP luminescence
[2] = viability loss in pontine glioma line – cell-based, JHH-DIPG-1, MIPE4.0, CellTiter-Glo, qHTS, dose response (AID 1347062; cut-off not given, nearly all actives have AC50 up to about 27 µM); details: JHH-DIPG-1 viability, CellTiter-Glo ATP luminescence
[3] = viability loss in pontine glioma line – cell-based, SU-DIPG-IV, MIPE4.0, CellTiter-Glo, qHTS, dose response (AID 1347063; cut-off not given, nearly all actives have AC50 up to about 30 µM;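 also: compound exposure lasted 48 hours before the viability readout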); details: CellTiter-Glo ATP luminescence
[4] = viability loss in pontine glioma line – cell-based, SU-DIPG-XXV, MIPE5.0, CellTiter-Glo, qHTS, dose response (AID 1347065; cut-off not given, nearly all actives have AC50 up to about 26 µM;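 also: cells exposed to compound for 48 hours before ATP readout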); details: CellTiter-Glo ATP luminescence
[5] = growth inhibition of DIPG cells – cell-based, MIPE4.0 library, CellTiter-Glo luminescence, qHTS (AID 1347066; cut-off not given, nearly all actives have AC50 up to about 30 µM;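 also: cells exposed to compound for 48 hours before readout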); details: SU-DIPG-VI viability, CellTiter-Glo ATP luminescence
[6] = drug combination growth inhibition, ovarian cancer – cell-based, oncology-focused library, rucaparib conditional, profiling panel (AID 1508598); details: patient-derived ovarian cancer cells, CellTiter-Glo viability, 144 h, stronger effect = lower value
[7] = growth inhibition, single agent or in combination, cell-based, chromothripsis tumors, cisplatin or BGB combos (AID 1671449; in the data active = inhibition above about 80%;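 also: cells exposed for 96 hours; 0% = vehicle DMSO and 100% = killing by high DMSO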); details: LFS_MB_P medulloblastoma cells

C/C(=C\C(=O)Nc1ccccc1C(=O)O)c1ccc2ccccc2c1
-18.4% and -24.9%: inhibition ([7]; measured here: combination with BGB IC40, at 0.005 µM)
9.03% and -7.31%: inhibition ([7]; measured here: combination with BGB IC20, at 0.005 µM)
active: viability ([6]; at 0.000305 µM, OCI-C5x cells, with rucaparib 10 µM, 100% = cells with rucaparib alone) 89.1% | viability ([6]; at 0.00122 µM, OCI-P5x cells, with rucaparib 20 µM, 100% = cells with rucaparib alone) 96.8% | viability ([6]; at 0.00488 µM, OCI-C5x cells, with rucaparib 10 µM, 100% = cells with rucaparib alone) 92.9% | viability ([6]; at 0.0781 µM, OCI-C5x cells, with rucaparib 10 µM, 100% = cells with rucaparib alone) 95.3% | viability ([6]; at 0.313 µM, OCI-C5x cells, with rucaparib 10 µM, 100% = cells with rucaparib alone) 94.4% | viability ([6]; at 1.25 µM, OCI-C5x cells, with rucaparib 10 µM, 100% = cells with rucaparib alone) 95.9% | viability ([6]; at 5 µM, OCI-C5x cells, with rucaparib 10 µM, 100% = cells with rucaparib alone) 89.8% | viability ([6]; at 5 µM, OCI-C5x cells, without rucaparib) 98.2%
102% (active) and -1.28% (inactive): inhibition ([7]; at 0.5 µM, stronger effect = higher value)
19.3% and -24.1%: inhibition ([7]; measured here: combination with BGB IC40, at 0.05 µM)
inactive: outcome [1] | outcome [2] | outcome [3] | outcome [4] | outcome [5] | viability ([6]; at 0.000305 µM, OCI-C5x cells, without rucaparib) 109% | viability ([6]; at 0.000305 µM, OCI-P5x cells, with rucaparib 20 µM, 100% = cells with rucaparib alone) 107% | viability ([6]; at 0.000305 µM, OCI-P5x cells, without rucaparib) 103% | viability ([6]; at 0.00122 µM, OCI-C5x cells, with rucaparib 10 µM, 100% = cells with rucaparib alone) 102% | viability ([6]; at 0.00122 µM, OCI-C5x cells, without rucaparib) 107% | viability ([6]; at 0.00122 µM, OCI-P5x cells, without rucaparib) 101% | viability ([6]; at 0.00488 µM, OCI-C5x cells, without rucaparib) 110% | viability ([6]; at 0.00488 µM, OCI-P5x cells, with rucaparib 20 µM, 100% = cells with rucaparib alone) 112% | viability ([6]; at 0.00488 µM, OCI-P5x cells, without rucaparib) 103% | viability ([6]; at 0.0195 µM, OCI-C5x cells, with rucaparib 10 µM, 100% = cells with rucaparib alone) 111% | viability ([6]; at 0.0195 µM, OCI-C5x cells, without rucaparib) 111% | viability ([6]; at 0.0195 µM, OCI-P5x cells, with rucaparib 20 µM, 100% = cells with rucaparib alone) 106% | viability ([6]; at 0.0195 µM, OCI-P5x cells, without rucaparib) 112% | viability ([6]; at 0.0781 µM, OCI-C5x cells, without rucaparib) 104% | viability ([6]; at 0.0781 µM, OCI-P5x cells, with rucaparib 20 µM, 100% = cells with rucaparib alone) 109% | viability ([6]; at 0.0781 µM, OCI-P5x cells, without rucaparib) 113% | viability ([6]; at 0.313 µM, OCI-C5x cells, without rucaparib) 111% | viability ([6]; at 0.313 µM, OCI-P5x cells, with rucaparib 20 µM, 100% = cells with rucaparib alone) 109% | viability ([6]; at 0.313 µM, OCI-P5x cells, without rucaparib) 110% | viability ([6]; at 1.25 µM, OCI-C5x cells, without rucaparib) 108% | viability ([6]; at 1.25 µM, OCI-P5x cells, with rucaparib 20 µM, 100% = cells with rucaparib alone) 116% | viability ([6]; at 1.25 µM, OCI-P5x cells, without rucaparib) 118% | viability ([6]; at 5 µM, OCI-P5x cells, with rucaparib 20 µM, 100% = cells with rucaparib alone) 119% | viability ([6]; at 5 µM, OCI-P5x cells, without rucaparib) 117%

— PubChem BioAssay
